Reference: ChEMBL document CHEMBL1961873, “Compounds: GSK PKIS; Assays: Nanosyn kinase panel” (2012)
Several values for one entry are separate records, joined by “and”; a condition that tells them apart may be missing. Equal values may be shown once.

Tests used:
[1] = target: Tyrosine-protein kinase Fyn (Homo sapiens) (UniProt P06241); details: at 1 µM
[2] = target: Tyrosine-protein kinase HCK (Homo sapiens) (UniProt P08631); details: at 0.1 µM
[3] = target: Tyrosine-protein kinase HCK (Homo sapiens) (UniProt P08631); details: at 1 µM
[4] = target: Insulin-like growth factor 1 receptor (Homo sapiens) (UniProt P08069); details: at 0.1 µM
[5] = target: Insulin-like growth factor 1 receptor (Homo sapiens) (UniProt P08069); details: at 1 µM
[6] = target: Insulin receptor (Homo sapiens) (UniProt P06213); details: at 0.1 µM
[7] = target: Insulin receptor (Homo sapiens) (UniProt P06213); details: at 1 µM
[8] = target: Insulin receptor-related protein (Homo sapiens) (UniProt P14616); details: at 0.1 µM
[9] = target: Insulin receptor-related protein (Homo sapiens) (UniProt P14616); details: at 1 µM
[10] = target: T1, Tyrosine-protein kinase ITK/TSK (Homo sapiens) (UniProt Q08881); details: at 0.1 µM;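 further: mean percent inhibition of ITK from the GSK PKIS screen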
T1 sequence (whole entry): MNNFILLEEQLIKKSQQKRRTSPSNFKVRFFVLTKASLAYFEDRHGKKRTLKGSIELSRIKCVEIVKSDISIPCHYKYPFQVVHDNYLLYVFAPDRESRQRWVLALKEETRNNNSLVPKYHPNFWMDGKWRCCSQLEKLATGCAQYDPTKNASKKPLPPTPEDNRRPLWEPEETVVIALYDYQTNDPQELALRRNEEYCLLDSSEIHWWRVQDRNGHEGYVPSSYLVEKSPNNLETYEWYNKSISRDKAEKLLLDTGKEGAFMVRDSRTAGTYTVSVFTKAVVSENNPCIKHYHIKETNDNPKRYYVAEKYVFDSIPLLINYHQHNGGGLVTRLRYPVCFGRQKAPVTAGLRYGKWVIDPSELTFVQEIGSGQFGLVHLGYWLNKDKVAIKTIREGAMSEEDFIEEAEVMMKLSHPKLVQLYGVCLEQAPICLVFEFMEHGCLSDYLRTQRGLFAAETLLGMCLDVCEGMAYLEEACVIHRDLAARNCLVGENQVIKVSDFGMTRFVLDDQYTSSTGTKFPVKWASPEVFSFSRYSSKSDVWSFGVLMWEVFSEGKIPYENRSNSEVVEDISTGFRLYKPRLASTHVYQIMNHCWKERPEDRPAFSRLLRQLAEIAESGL

Sequence of Tyrosine-protein kinase Fyn (Homo sapiens) (P06241 2-537 limits assumed): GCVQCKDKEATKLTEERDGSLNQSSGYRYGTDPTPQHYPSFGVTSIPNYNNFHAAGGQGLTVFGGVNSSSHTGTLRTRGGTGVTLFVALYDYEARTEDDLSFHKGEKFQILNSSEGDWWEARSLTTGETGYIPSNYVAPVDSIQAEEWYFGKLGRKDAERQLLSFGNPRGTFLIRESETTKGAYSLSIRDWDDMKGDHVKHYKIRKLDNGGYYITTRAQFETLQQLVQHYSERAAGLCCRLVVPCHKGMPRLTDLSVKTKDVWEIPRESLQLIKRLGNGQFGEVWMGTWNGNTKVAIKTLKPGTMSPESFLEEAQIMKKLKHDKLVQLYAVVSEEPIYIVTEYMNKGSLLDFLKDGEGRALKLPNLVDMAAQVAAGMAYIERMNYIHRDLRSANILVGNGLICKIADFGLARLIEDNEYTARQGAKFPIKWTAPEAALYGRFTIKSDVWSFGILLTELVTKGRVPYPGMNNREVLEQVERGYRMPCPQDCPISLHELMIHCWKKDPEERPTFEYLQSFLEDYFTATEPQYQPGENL
Sequence of Tyrosine-protein kinase HCK (Homo sapiens) (P08631 2-526 limits assumed): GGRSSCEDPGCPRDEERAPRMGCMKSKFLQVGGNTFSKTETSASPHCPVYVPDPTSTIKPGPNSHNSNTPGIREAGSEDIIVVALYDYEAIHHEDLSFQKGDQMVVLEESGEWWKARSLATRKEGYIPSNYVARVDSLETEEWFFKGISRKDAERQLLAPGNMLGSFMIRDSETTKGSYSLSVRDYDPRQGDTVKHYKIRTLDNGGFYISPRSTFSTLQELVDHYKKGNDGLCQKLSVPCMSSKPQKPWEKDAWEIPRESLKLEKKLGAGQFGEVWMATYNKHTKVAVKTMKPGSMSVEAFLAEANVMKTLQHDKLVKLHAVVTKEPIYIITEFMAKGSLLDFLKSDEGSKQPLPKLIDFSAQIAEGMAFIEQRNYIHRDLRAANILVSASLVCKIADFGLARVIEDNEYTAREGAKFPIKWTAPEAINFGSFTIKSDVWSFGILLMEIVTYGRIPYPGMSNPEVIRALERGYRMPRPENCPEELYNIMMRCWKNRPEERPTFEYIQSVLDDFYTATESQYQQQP
Sequence of Insulin receptor-related protein (Homo sapiens) (P14616 27-742 limits assumed): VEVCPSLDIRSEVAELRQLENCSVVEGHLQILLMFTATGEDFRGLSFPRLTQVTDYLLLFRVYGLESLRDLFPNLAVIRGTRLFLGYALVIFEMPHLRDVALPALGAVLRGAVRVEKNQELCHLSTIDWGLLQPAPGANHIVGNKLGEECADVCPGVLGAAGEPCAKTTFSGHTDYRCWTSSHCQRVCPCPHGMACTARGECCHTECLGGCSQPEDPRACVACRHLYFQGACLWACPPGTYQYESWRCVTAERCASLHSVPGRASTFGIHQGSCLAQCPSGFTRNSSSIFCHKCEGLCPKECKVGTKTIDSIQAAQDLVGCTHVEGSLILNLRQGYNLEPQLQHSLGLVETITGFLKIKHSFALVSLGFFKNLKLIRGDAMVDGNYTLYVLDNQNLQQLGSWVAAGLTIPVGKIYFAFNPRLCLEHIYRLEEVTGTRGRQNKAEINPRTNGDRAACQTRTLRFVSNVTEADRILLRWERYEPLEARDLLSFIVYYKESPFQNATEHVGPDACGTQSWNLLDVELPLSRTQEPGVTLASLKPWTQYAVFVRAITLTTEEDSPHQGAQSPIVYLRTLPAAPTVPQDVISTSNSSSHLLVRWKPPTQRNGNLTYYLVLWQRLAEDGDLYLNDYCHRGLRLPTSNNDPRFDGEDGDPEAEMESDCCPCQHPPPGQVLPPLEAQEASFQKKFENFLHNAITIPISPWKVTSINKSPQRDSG
Sequence of Insulin receptor-related protein (Homo sapiens) (P14616 747-1297 limits assumed): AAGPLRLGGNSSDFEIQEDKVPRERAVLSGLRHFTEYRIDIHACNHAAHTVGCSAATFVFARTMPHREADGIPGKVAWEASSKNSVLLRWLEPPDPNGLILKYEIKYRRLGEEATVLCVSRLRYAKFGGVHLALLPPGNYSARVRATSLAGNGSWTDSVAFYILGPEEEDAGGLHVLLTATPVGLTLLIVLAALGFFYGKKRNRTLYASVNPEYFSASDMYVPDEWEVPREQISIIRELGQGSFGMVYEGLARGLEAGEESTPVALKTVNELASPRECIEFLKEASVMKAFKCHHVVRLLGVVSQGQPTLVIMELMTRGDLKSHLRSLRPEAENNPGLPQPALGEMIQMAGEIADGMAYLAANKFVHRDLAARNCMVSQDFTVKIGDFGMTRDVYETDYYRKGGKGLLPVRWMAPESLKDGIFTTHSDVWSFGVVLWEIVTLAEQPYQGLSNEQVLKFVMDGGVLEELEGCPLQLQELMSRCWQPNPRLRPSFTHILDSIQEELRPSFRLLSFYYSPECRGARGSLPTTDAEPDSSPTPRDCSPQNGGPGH
Sequence of Insulin receptor (Homo sapiens) (P06213 28-758 limits assumed): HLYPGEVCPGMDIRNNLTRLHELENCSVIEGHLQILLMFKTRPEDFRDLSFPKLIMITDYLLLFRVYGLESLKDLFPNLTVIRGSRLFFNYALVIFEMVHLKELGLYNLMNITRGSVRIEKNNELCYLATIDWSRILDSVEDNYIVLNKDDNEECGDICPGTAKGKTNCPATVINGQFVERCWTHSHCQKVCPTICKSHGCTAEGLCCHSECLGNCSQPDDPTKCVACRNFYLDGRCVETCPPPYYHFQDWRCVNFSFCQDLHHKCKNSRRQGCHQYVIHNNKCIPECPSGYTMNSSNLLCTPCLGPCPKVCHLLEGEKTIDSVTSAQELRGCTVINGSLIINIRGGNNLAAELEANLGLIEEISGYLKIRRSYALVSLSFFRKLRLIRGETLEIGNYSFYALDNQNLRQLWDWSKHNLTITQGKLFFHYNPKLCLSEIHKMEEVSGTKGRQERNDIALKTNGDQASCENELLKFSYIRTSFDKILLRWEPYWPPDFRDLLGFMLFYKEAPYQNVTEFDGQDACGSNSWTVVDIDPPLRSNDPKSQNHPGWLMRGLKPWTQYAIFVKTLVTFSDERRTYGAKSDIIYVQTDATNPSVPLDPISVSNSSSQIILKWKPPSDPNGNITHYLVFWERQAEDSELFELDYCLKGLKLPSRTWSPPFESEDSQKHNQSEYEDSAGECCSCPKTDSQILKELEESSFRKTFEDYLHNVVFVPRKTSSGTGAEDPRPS
Sequence of Insulin receptor (Homo sapiens) (P06213 763-1382 limits assumed): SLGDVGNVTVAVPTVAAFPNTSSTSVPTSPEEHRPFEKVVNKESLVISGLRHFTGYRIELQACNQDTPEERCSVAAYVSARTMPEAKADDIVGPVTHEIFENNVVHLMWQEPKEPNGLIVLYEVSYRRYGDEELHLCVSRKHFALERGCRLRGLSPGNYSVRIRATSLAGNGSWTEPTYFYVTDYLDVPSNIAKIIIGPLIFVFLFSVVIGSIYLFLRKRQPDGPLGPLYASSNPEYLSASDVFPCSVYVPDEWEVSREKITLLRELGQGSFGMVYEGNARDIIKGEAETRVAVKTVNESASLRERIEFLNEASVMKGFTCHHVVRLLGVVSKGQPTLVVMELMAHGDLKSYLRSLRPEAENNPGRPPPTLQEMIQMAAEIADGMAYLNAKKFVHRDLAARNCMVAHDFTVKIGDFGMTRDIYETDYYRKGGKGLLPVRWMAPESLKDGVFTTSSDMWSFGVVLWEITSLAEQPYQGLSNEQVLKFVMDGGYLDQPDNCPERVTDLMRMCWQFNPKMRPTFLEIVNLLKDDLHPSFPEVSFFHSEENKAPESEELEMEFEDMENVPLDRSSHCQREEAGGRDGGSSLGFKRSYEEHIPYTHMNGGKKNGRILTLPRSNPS
Sequence of Insulin-like growth factor 1 receptor (Homo sapiens) (P08069 31-736 limits assumed): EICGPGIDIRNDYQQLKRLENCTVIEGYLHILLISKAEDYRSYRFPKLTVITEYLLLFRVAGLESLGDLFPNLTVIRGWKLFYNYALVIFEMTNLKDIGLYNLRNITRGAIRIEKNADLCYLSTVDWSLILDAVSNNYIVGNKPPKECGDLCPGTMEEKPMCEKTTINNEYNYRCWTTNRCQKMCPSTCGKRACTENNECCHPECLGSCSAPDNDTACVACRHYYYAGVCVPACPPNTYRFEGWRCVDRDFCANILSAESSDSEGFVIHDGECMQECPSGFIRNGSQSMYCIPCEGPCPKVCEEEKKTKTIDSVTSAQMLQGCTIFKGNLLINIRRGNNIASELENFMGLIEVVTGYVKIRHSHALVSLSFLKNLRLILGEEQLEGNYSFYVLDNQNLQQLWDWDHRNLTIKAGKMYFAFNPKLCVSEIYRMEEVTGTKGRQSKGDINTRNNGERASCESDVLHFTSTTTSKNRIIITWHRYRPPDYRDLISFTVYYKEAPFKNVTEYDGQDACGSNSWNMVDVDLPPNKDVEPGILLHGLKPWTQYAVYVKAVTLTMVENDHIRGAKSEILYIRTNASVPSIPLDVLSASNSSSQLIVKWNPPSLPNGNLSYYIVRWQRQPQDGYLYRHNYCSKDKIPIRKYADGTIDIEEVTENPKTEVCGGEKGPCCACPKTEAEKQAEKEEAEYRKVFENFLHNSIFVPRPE
Sequence of Insulin-like growth factor 1 receptor (Homo sapiens) (P08069 741-1367 limits assumed): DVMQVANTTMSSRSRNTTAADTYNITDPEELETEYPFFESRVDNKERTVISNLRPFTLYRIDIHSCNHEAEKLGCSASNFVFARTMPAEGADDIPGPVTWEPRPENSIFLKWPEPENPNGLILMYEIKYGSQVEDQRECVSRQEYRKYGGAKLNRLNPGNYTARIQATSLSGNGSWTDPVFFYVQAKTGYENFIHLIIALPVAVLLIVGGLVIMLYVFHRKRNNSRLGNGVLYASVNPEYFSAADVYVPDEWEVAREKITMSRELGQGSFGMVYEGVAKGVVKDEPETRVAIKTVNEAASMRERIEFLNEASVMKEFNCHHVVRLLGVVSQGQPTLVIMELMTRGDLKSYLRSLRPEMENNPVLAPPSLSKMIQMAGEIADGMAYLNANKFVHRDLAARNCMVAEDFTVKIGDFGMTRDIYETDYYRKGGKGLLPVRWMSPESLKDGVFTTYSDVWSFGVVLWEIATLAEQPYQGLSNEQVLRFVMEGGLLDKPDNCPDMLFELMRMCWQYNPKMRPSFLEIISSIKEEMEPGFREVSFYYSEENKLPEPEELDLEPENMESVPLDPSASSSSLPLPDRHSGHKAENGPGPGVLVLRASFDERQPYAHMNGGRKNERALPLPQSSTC

Structure (SMILES) | inhibition [1] | inhibition [2] | inhibition [3] | inhibition [4] | inhibition [5] | inhibition [6] | inhibition [7] | inhibition [8] | inhibition [9] | inhibition [10]
CCn1c(-c2nonc2N)nc2cncc(C(=O)NCCNC)c21 | 2% | 4.96% | 6.37% | 1.12% | 5.76% | 5.87% | 15.3% | 3.26% | 5.53% | -0.27%
NS(=O)(=O)c1ccc(N/N=C2\C(=O)Nc3ccc(C(=O)NCc4ccncc4)cc32)cc1 | 50.9% | 5.39% | 16.3% | 10.1% | 9.32% | 1.24% | 3.32% | 2.61% | 2.45% | 0.99%
CC1=C(C(=O)Nc2ccc3[nH]ncc3c2)C(c2ccc(F)cc2)N=C(c2ccc(C(F)(F)F)nc2)N1 (stereo not given) | 3.27% | 4.24% | 12.2% | 3.5% | 3.35% | 3.82% | 1.7% | 1.92% | 1.25% | 1.64%
COc1cc2c(cc1Nc1nc(Nc3cccc(F)c3C(N)=O)c3cc[nH]c3n1)N(C(=O)CN1CCN(C(C)C)CC1)CC2 | 2.53% | 1.66% | 2.73% | 57.8% | 87.7% | 69.1% | 88.2% | 6.85% | 44.3% | 1.77%
CNC(=O)c1sc(-n2cnc3cc(OC)c(OC)cc32)cc1OCc1ccccc1C(F)(F)F | 18.9% | 5.55% | 14% | -3.71% | 1.09% | -4.16% | -0.01% | 2.15% | 2.12% | 0.38%
COC(=O)Nc1nc2ccc(Oc3ccc(NC(=O)Nc4cc(C(F)(F)F)ccc4F)cc3)cc2s1 | 21.1% | 8.79% | 28.3% | -0.75% | 1.6% | 1.59% | 3.09% | -2.9% | -1.09% | 1.03%
COc1ccc(Nc2ncc(-c3ccccc3)o2)cc1OC | 26.1% | 5.41% | 30.2% | 0.16% | 2.03% | 1.73% | 1.42% | -0.23% | -0.92% | 1.19%
CCS(=O)(=O)c1ccc(OC)c(Nc2ncc(-c3cccc(F)c3)o2)c1 | 72.4% | 33% | 74.3% | 5.72% | 6.74% | 7.03% | 8.47% | 2.84% | 4.59% | 2.16%
Cc1cc(O)cc(C)c1/C=C/c1cncc(C(N)=O)c1 | 36.2% | 15.2% | 65.3% | 5.33% | 2.8% | 3.56% | 2.45% | 1.49% | 1.71% | 1.53%
O=C(O[C@H]1CN[C@H](C#Cc2cc3ncnc(Nc4ccc(OCc5cccc(F)c5)c(Cl)c4)c3s2)C1)N1CCOCC1 | 6.59% | 3.37% | 6.71% | 6.13% | 14.8% | 7.72% | 5.91% | 3.84% | 3.3% | 0.99%
Nc1nccc(-c2c(-c3ccc(F)cc3)ncn2C2CCNCC2)n1 | 1.62% and 4.51% | -2.39% and 2.85% | 2.05% and 5.24% | -2.26% and -0.62% | -1.54% and 3.61% | -1.93% and 3.33% | 1.25% and 4.93% | -5.25% and 0.92% | -4.64% and -1.2% | -0.56% and 0.6%
CN1CCC(C(=O)Nc2n[nH]c3nc(-c4ccc(O)cc4)c(Br)cc23)CC1 | 2.18% and 4.52% | 3.06% and 2.78% | 6.08% and 4.64% | -4.96% and 3.55% | -5.49% and 3.41% | 5.36% and 4.34% | 4.73% and 6.55% | 2.54% and -0.17% | 2.5% and 1.64% | -2.09% and 0.57%
COc1ccc2ncn(-c3cc(O[C@H](C)c4ccccc4C(F)(F)F)c(C(N)=O)s3)c2c1 | 5% | 0.81% | 2.14% | -0.28% | -0.09% | 0.11% | 1.34% | -2.16% | -0.27% | 0.33%
Cc1c2ccc(N(C)c3ccnc(Nc4cccc(S(N)(=O)=O)c4)n3)cc2nn1C | 60.5% | 31.2% | 73.8% | -4.22% | 13.1% | 7.68% | 18.7% | 2.78% | 2.81% | -1.73%
NC(=O)c1ccc2c(-c3ccnc(NCCCO)n3)c(-c3ccc(F)cc3)nn2c1 | 5.23% | 7.1% | 15.6% | 3.95% | 6.12% | 10.3% | 6.62% | 4.18% | 4.01% | 1.32%
Fc1cccc(COc2ccc(Nc3ncncc3C#Cc3ccccc3)cc2Cl)c1 | 2.9% | 5.09% | 7.44% | 3.73% | 3.91% | 2.77% | 4.63% | 0.84% | 3.29% | 1.58%

Structure (SMILES) | inhibition [1] | inhibition [2] | inhibition [3] | inhibition [4] | inhibition [5] | inhibition [6] | inhibition [7] | inhibition [8] | inhibition [9] | inhibition [10]
CN1CCN(Cc2ccc(-c3cc4ncnc(Nc5ccc(OCc6cccc(F)c6)c(Cl)c5)c4s3)o2)CC1 | 9.29% and 9.99% | 3.14% and 4.38% | 7.61% and 13.1% | -0.2% and 3.7% | 1.01% and 6.72% | 2.51% and 7.21% | 3.07% and 7.9% | 1.81% and 2.44% | 3.22% and 4.36% | 1.02% and 2.31%
CN(c1ccc(NC(=O)NCCN2CCOCC2)cc1)c1ccnc(Nc2ccc(CS(C)(=O)=O)cc2)n1 | 1.63% | 1.67% | 13.6% | 3.76% | 4.94% | 0.64% | 4% | 2.7% | 2.84% | 1.76%
COc1ccccc1-c1cc(/C=C2\C(=O)Nc3ncc(Br)cc32)cc(Br)c1O | 26.3% | 7.67% | 12.5% | 0.89% | 2.09% | 3.72% | 6.87% | 2.46% | 1.02% | 1.08%
O=C(O[C@H]1CN[C@H](C#Cc2cc3ncnc(Nc4ccc5c(cnn5Cc5ccccc5)c4)c3s2)C1)N1CCOCC1 | 8.19% | -0.73% | 3.3% | -2.85% | -0.43% | 2.89% | 1.79% | -1.64% | -2.28% | -1.11%
CN(C)CCNC(=O)Nc1ccc(N(C)c2ccnc(Nc3ccc(CS(C)(=O)=O)cc3)n2)cc1 | 3.44% | 6.05% | 12.3% | 5.44% | 8.75% | 3.47% | 5.6% | 2.48% | 3.81% | 1.62%
COc1cccc(Nc2nccc(-c3cnn4ncccc34)n2)c1 | 16.2% | 7.25% | 17.4% | 14.5% | 52.4% | 10.9% | 54.2% | 3.8% | 15.4% | 1.26%
CCS(=O)(=O)c1ccc(OC)c(Nc2ncc(-c3cccc(C(C)=O)c3)o2)c1 | 71.4% | 11% | 71.2% | 1.64% | 3.11% | 2.36% | 2.68% | 2.22% | 3.18% | 0.98%
NS(=O)(=O)c1ccc(N/N=C2\C(=O)Nc3cccc(CCc4ccncc4)c32)cc1 | 4.54% | 2.52% | 6.49% | 1.21% | 1.06% | 4.32% | 5.06% | -0.57% | 0.48% | 0.79%
COc1cc(N2CCN(C(C)C)CC2)ccc1Nc1nc(Nc2cccc3ncccc23)c2cc[nH]c2n1 | 2.23% | 0.79% | 1.71% | 12% | 60.5% | 22.6% | 82.1% | -1.05% | 14.8% | -0.09%
FC(F)(F)CNc1nccc(-c2cnn3ncccc23)n1 | 0.37% | 2.76% | 2.72% | 1.46% | 1.63% | 0.86% | 1.21% | -0.18% | 1.1% | -0.07%
Cn1c(-c2nonc2N)nc2cnccc21 | 2.28% | 6.35% | 6.33% | 1.93% | 3.66% | 5.09% | 6.68% | 2.16% | -0.85% | 1.03%
CC1(C)CC(n2cnc(-c3ccc(F)cc3)c2-c2ccnc(N)n2)CC(C)(C)N1 | 2.65% | 2.18% | 3.22% | 1.3% | 3.3% | 4.97% | 4.07% | -0.08% | -1.13% | 0.29%
CC1=C(C(=O)Nc2ccc3[nH]nc(C)c3c2)C(c2ccc(C(F)(F)F)cc2)CC(=O)N1 (stereo not given) | 2.72% | 4.64% | 9.34% | 2.37% | 3.78% | 0.03% | 1.72% | 2.64% | 1.26% | 1.81%
CS(=O)(=O)Nc1ccc(-c2ccc3c(NC(=O)C4CC4)n[nH]c3c2)cc1 | 2.5% | 5.35% | 8.62% | 7.15% | 5.41% | 4.13% | 5.66% | 3.14% | 2.41% | 1.56%
COC(=O)Nc1nc2cc(Oc3ccc(NC(=O)Nc4ccccc4)cc3)ccc2[nH]1 | 4.68% | 2.26% | 4.53% | 0.4% | -0.2% | 3.75% | 6.99% | 0.98% | 1.1% | -0.1%
